# “And” between values parts separate entries of the source, which are not always exact repeats. Identical values can stand only once. Values without a mark were called inactive. Inconclusive results are not listed. Where a call stands in place of a potency, no number is given. The source made the active and inactive calls. Unless noted, calls come from the whole dose curve; as a rule, active = well fitted curve in the direction sought with a large enough effect; inconclusive = small, poorly fitted or top-dose-only effect, or another doubt; inactive = no such curve, though single readings can be large; an effect the other way counts as inactive or inconclusive.
# Experiments:
# [1] = test system: C33A; assay: Primary qHTS to identify gynecologic anti-cancer compounds using libraries of approved drugs and bioactive compounds (AID 1345084); conditions: Gynecologic cancer cell panel viability, ATPlite luminescence, 48 h; series mostly up to 57.5 µM; note: nearly all actives have a fitted effect of over 55% in size; note: potency is the fitted concentration of half-maximal effect
# How it was run: (§1)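 ATP-based viability (ATPlite), 1,000 cells/well, 16 h pre-incubation, 48 h compound at 37 C, 5% CO2, 15 min RT before read.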
# [2] = test system: CASKI; assay: as above; conditions: Gynecologic cancer cell panel viability, ATPlite luminescence, 48 h; series mostly up to 57.5 µM
# How it was run: as §1
# [3] = test system: Es-2; assay: as above; conditions: Gynecologic cancer cell panel viability, ATPlite luminescence, 48 h; series mostly up to 57.5 µM
# How it was run: as §1
# [4] = test system: HeLa; assay: as above; conditions: Gynecologic cancer cell panel viability, ATPlite luminescence, 48 h; series mostly up to 57.5 µM
# How it was run: as §1
# [5] = test system: Hek293T; assay: as above; conditions: Gynecologic cancer cell panel viability, ATPlite luminescence, 48 h, control line for the selectivity index; series mostly up to 57.5 µM
# How it was run: as §1
# [6] = test system: PA-1; assay: as above; conditions: Gynecologic cancer cell panel viability, ATPlite luminescence, 48 h; series mostly up to 57.5 µM
# How it was run: as §1
# [7] = test system: Tov-21-G; assay: as above; conditions: Gynecologic cancer cell panel viability, ATPlite luminescence, 48 h; series mostly up to 57.5 µM
# How it was run: as §1
# [8] = test system: Tov112D; assay: as above; conditions: Gynecologic cancer cell panel viability, ATPlite luminescence, 48 h; series mostly up to 57.5 µM
# How it was run: as §1
# [9] = test system: NIH3T3; assay: qHTS assay to identify novel small-molecules to repurpose for Merkel cell carcinoma treatment (AID 1296009); conditions: MCC and control cell lines, CellTiter-Glo viability, 72 h; at 44.8 µM (top of the series) unless noted; note: nearly all actives have a fitted effect of over 60% in size; note: potency is the fitted concentration of half-maximal effect
# How it was run: (§2)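 Cells were treated for 72 hr at 37 degree celsius with compounds in 8- or 11-point dose response. Viability was read by CellTiter-Glo luminescence, normalized to no-cell (cytotoxicity) and DMSO controls.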
# [10] = test system: JEG-3; assay: Primary qHTS to identify gynecologic anti-cancer compounds using libraries of approved drugs and bioactive compounds (AID 1345084); conditions: Gynecologic cancer cell panel viability, ATPlite luminescence, 48 h; series mostly up to 57.5 µM; note: nearly all actives have a fitted effect of over 55% in size; note: potency is the fitted concentration of half-maximal effect
# How it was run: as §1
# [11] = test system: OV90; assay: as above; conditions: Gynecologic cancer cell panel viability, ATPlite luminescence, 48 h; series mostly up to 57.5 µM
# How it was run: as §1
# [12] = test system: SKOV3; assay: as above; conditions: Gynecologic cancer cell panel viability, ATPlite luminescence, 48 h; series mostly up to 57.5 µM
# How it was run: as §1
# [13] = Drug repurposing screens with cells derived from glioblastoma tumor samples (AID 1345199); conditions: GBM patient neurospheres viability, ATP luminescence, 48 h; note: nearly all actives have a fitted effect of over 40% in size; note: potency is the fitted concentration of half-maximal effect
# How it was run: (§3)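 Four patient lines of CD133+ GBM neurospheres were screened at several concentrations; hits were retested in those lines plus three slower-growing GBM lines, using 48-hour treatment and ATP-based viability.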
# [14] = test system: CAOV3; assay: Primary qHTS to identify gynecologic anti-cancer compounds using libraries of approved drugs and bioactive compounds (AID 1345084); conditions: Gynecologic cancer cell panel viability, ATPlite luminescence, 48 h; series mostly up to 57.5 µM; note: nearly all actives have a fitted effect of over 55% in size; note: potency is the fitted concentration of half-maximal effect
# How it was run: as §1
# [15] = qHTS assay to identify inhibitors of the type 1 interferon - major histocompatibility complex class I in skeletal muscle: Counter screen cell viability and HiBit confirmation (AID 1347412); conditions: iHSKM muscle cells + IFN-b, HiBiT or CellTiter-Glo, 24 h, at 45.9 µM (top of the series); note: nearly all actives have a fitted effect of over 60% in size
# How it was run: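 CRISPR HLA-B*08:01-HiBit immortalized human myoblasts (C25cl48) stimulated with 4 ng/ml IFN-beta and compounds (12-point 1:3, top 46 uM final) for 24 h at 37 C. Duplicate plates read by HiBit lytic luminescence or CellTiter Glo ATP.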
# [16] = test system: astro; assay: Drug repurposing screens with cells derived from glioblastoma tumor samples (AID 1345199); conditions: viability, ATP luminescence, 48 h; series mostly up to 45.9 µM; note: nearly all actives have a fitted effect of over 40% in size; note: potency is the fitted concentration of half-maximal effect
# How it was run: as §3
# [17] = target: Nuclear receptor subfamily 1 group I member 2 (Rattus norvegicus) (UniProt Q9R1A7); assay: qHTS assay for small molecule activators of the rat pregnane X receptor (rPXR) signaling pathway (AID 651751; call rule not given here); conditions: rPXR reporter cells, luciferase (One-Glo), 24 h
# [18] = test system: WaGa; assay: qHTS assay to identify novel small-molecules to repurpose for Merkel cell carcinoma treatment (AID 1296009); conditions: MCC and control cell lines, CellTiter-Glo viability, 72 h; series mostly up to 46 µM; note: nearly all actives have a fitted effect of over 60% in size; note: potency is the fitted concentration of half-maximal effect
# How it was run: as §2
# [19] = at 20 µM (top of the series), tumour line C
# [20] = at 45.9 µM (top of the series), tumour line B
# [21] = at 45.9 µM (top of the series), tumour line D
# [22] = at 46.1 µM (top of the series), tumour line C
# Nuclear receptor subfamily 1 group I member 2 (Rattus norvegicus), sequence (Q9R1A7 whole entry, looked up): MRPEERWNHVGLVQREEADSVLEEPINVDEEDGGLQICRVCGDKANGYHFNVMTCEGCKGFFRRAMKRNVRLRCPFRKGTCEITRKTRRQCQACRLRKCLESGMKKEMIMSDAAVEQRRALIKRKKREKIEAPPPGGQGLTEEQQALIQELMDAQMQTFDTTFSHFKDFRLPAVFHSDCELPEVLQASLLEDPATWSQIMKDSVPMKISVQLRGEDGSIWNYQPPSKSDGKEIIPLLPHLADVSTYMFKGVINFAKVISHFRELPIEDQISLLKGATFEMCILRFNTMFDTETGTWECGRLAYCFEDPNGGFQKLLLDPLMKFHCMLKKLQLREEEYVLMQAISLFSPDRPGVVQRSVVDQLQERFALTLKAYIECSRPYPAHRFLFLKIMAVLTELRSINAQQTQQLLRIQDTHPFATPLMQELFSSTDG
smiles,measurement,setting,value
COc1ccc(/C=C/C(=O)Nc2ccccc2C(=O)O)cc1OC,Potency,[1],inactive
same,Potency,[2],inactive
same,Potency,[3],inactive
same,Potency,[4],inactive
same,Potency,[5],inactive
same,Potency,[6],inactive
same,Potency,[7],inactive
same,Potency,[8],inactive
COC(=O)[C@H]1[C@H]2C[C@@H]3c4[nH]c5cc(OC)ccc5c4CCN3C[C@H]2C[C@@H](OC(=O)/C=C/c2cc(OC)c(OC)c(OC)c2)[C@@H]1OC,outcome,[9],inactive [at 17.4 µM]
same,Potency,[1],inactive
same,Potency,[2],inactive
same,Potency,[3],inactive
same,Potency,[4],inactive
same,Potency,[5],inactive
same,Potency,[10],inactive
same,Potency,[11],inactive
same,Potency,[6],inactive
same,Potency,[12],inactive
same,Potency,[7],inactive
same,Potency,[8],inactive
same,"activity, negative = cell killing",[13]; [19],-5.29%
same,"activity, negative = cell killing","[13]; at 21.2 µM (top of the series), tumour line D",-21.8%
same,Potency,[13]; tumour line A,10 µM (active)
CCCCN(CC)c1nc(C)nc2c1c(C)cn2-c1c(C)cc(C)cc1C,Potency,[1],inactive
same,Potency,[2],inactive
same,Potency,[3],inactive
same,Potency,[4],inactive
same,Potency,[5],inactive
same,Potency,[10],inactive
same,Potency,[11],inactive
same,Potency,[6],inactive
same,Potency,[7],inactive
same,Potency,[8],inactive
O=c1[nH]c2ccccc2n1CCCN1CCN(C(c2ccccc2)c2ccccc2)CC1,Potency,[1],inactive
same,Potency,[4],inactive
same,Potency,[10],inactive
same,Potency,[8],inactive
C#CC1(O)CC[C@H]2[C@@H]3CCC4=CCCC[C@@H]4[C@H]3CC[C@@]21C (some centres not stated),Potency,[1],inactive
same,Potency,[14],inactive
same,Potency,[2],inactive
same,Potency,[3],inactive
same,Potency,[4],inactive
same,Potency,[5],inactive
same,Potency,[10],inactive
same,Potency,[11],inactive
same,Potency,[7],inactive
same,Potency,[8],inactive
same,"activity, negative = cell killing",[13]; [19],-10.1%
same,Potency,[13]; tumour line A,11.2 µM (active)
COC(=O)C1=C(C)NC(C)=C(C(=O)OC)C1c1cccc(NC(=O)NCCCN2CCC(c3cccc(OC)c3)CC2)c1,Potency,[1],inactive
same,Potency,[14],22.4 µM (active)
same,Potency,[3],inactive
same,Potency,[4],inactive
same,Potency,[5],inactive
same,Potency,[7],inactive
same,"activity change, negative = inhibition",[15]; HiBiT,-3.18%
same,"activity change, negative = inhibition",[15]; Viability,-19.5%
O=C(O)c1cc(O)c(O)c(O)c1,Potency,[1],inactive
same,Potency,[2],inactive
same,Potency,[3],inactive
same,Potency,[4],inactive
same,Potency,[5],inactive
same,Potency,[10],inactive
same,Potency,[11],inactive
same,Potency,[6],inactive
same,Potency,[7],inactive
same,Potency,[8],inactive
same,"activity, negative = cell killing",[13]; [20],-10.4%
same,"activity, negative = cell killing",[13]; [21],-20.6%
same,"activity, negative = cell killing",[13]; [22],20.7%
same,Potency,[16],inactive
same,max response,[17],-9.5%
COC(=O)Nc1nc2ccc(C(=O)C3CC3)cc2[nH]1,Potency,[1],12.6 µM (active)
same,Potency,[14],inactive
same,Potency,[3],3.16 µM (active)
same,Potency,[4],2 µM (active)
same,Potency,[10],7.94 µM (active)
same,Potency,[11],11.2 µM (active)
same,Potency,[6],1.12 µM (active)
same,Potency,[12],10 µM (active)
same,Potency,[7],1.41 µM (active)
same,Potency,[8],1.58 µM (active)
c1ccc(CCNc2nc(-c3ccccc3)cs2)cc1,Potency,[18],inactive
same,Potency,[1],inactive
same,Potency,[2],inactive
same,Potency,[3],inactive
same,Potency,[4],inactive
same,Potency,[5],inactive
same,Potency,[10],inactive
same,Potency,[6],inactive
same,Potency,[12],inactive
same,Potency,[7],inactive
same,Potency,[8],inactive
same,"activity, negative = cell killing",[13]; [20],-22.5%
same,Potency,[13]; tumour line A,14.1 µM (active)
CN1[C@@H]2CC[C@H]1CC(OC(=O)C(CO)c1ccccc1)C2 (some centres not stated),Potency,[1],inactive
same,Potency,[14],inactive
same,Potency,[2],inactive
same,Potency,[3],inactive
same,Potency,[4],inactive
same,Potency,[5],inactive
same,Potency,[10],inactive
same,Potency,[11],inactive
same,Potency,[6],inactive
same,Potency,[12],inactive
same,Potency,[7],inactive
same,Potency,[8],inactive
same,"activity, negative = cell killing",[13]; [20],-12.1% and -3.29%
same,"activity, negative = cell killing",[13]; [21],-9.67% and -14.2%
same,"activity, negative = cell killing",[13]; [22],4.75% and 11.7%
same,Potency,[16],inactive
CN1[C@@H]2CC[C@H]1CC(OC(c1ccccc1)c1ccccc1)C2 (some centres not stated),Potency,[1],inactive
same,Potency,[2],inactive
same,Potency,[3],inactive
same,Potency,[4],inactive
same,Potency,[5],inactive
same,Potency,[10],inactive
same,Potency,[6],inactive
same,Potency,[12],inactive
same,Potency,[7],inactive
same,Potency,[8],inactive
same,"activity, negative = cell killing",[13]; [20],-9.62%
same,Potency,[13]; tumour line A,7.08 µM (active)
Nc1ccc([N+](=O)[O-])cc1O,Potency,[1],inactive
same,Potency,[4],inactive
same,Potency,[5],inactive
same,Potency,[10],inactive
same,Potency,[6],4.47 µM (active)
same,Potency,[7],inactive
same,Potency,[8],inactive
same,Potency,[16],inactive
same,max response,[17],-5.85% and -4.85%
CC1(C)[C@@H](O[C@H]2O[C@H](C(=O)O)[C@@H](O)[C@H](O)[C@H]2O[C@@H]2O[C@H](C(=O)O)[C@@H](O)[C@H](O)[C@H]2O)CC[C@]2(C)[C@H]3C(=O)C=C4[C@@H]5C[C@@](C)(C(=O)O)CC[C@]5(C)CC[C@@]4(C)[C@]3(C)CC[C@@H]12,Potency,[1],inactive
same,Potency,[14],inactive
same,Potency,[2],inactive
same,Potency,[3],inactive
same,Potency,[4],inactive
same,Potency,[5],inactive
same,Potency,[10],inactive
same,Potency,[11],inactive
same,Potency,[6],inactive
same,Potency,[7],inactive
same,Potency,[8],inactive
same,"activity, negative = cell killing",[13]; [20],-9.84%
same,"activity, negative = cell killing",[13]; [21],5.57%
same,"activity, negative = cell killing","[13]; at 46 µM (top of the series), tumour line A",-2.05%
same,"activity, negative = cell killing",[13]; [22],21.2%
same,Potency,[16],inactive
O=C(CS)Nc1ccccc1,Potency,[18],inactive
same,Potency,[1],inactive
same,Potency,[2],inactive
same,Potency,[3],inactive
same,Potency,[4],inactive
same,Potency,[5],inactive
same,Potency,[10],inactive
same,Potency,[11],inactive
same,Potency,[6],inactive
same,Potency,[12],inactive
same,Potency,[7],inactive
same,Potency,[8],inactive
same,"activity, negative = cell killing",[13]; [22],-39.6%
same,Potency,[13]; tumour line D,12.6 µM (active)
COc1cc(CNC(=O)CCCC/C=C/C(C)C)ccc1O,Potency,[1],inactive
same,Potency,[14],inactive
same,Potency,[2],inactive
same,Potency,[3],inactive
same,Potency,[4],inactive
same,Potency,[5],inactive
same,Potency,[10],inactive
same,Potency,[11],inactive
same,Potency,[6],inactive
same,Potency,[12],inactive
same,Potency,[7],inactive
same,Potency,[8],inactive
same,"activity, negative = cell killing",[13]; [20],-4.61%
same,"activity, negative = cell killing",[13]; [21],-7.09%
same,"activity, negative = cell killing",[13]; [22],17.4%
same,Potency,[13]; tumour line A,11.2 µM (active)
same,Potency,[16],inactive
same,max response,[17],0.324% and -3.76%
O=C(Nc1ccc2[nH]ncc2c1)C1CCC1,Potency,[1],inactive
same,Potency,[2],inactive
same,Potency,[3],inactive
same,Potency,[4],inactive
same,Potency,[5],inactive
same,Potency,[10],inactive
same,Potency,[11],inactive
same,Potency,[6],inactive
same,Potency,[12],inactive
same,Potency,[7],inactive
same,Potency,[8],inactive
Cc1cc(O)c2ccccc2c1O,Potency,[18],23.7 µM (active)
same,Potency,[1],inactive
same,Potency,[2],inactive
same,Potency,[4],inactive
same,Potency,[5],inactive
same,Potency,[10],inactive
same,Potency,[11],inactive
same,Potency,[12],inactive
same,Potency,[8],inactive
same,"activity, negative = cell killing",[13]; [22],5.51%
same,Potency,[13]; tumour line A,35.5 µM (active)
